Data reported in ChEMBL document CHEMBL3988442, “University of Dundee, Small-Polar-MMV Screening Library” (2021).
About 13,000 (27%) of roughly 48,000 compounds showed an effect of 50% or more. The list shows a part of the results.

System: Wolbachia pipientis
Assay: Anti-Wolbachia Cell-Based Screen
Type: functional
Design: scale not given: in the data most compounds retested in dose-response had high values
Details: 5 µM

Structure (SMILES) | Percent Effect
O=C(CCn1cncn1)N1CC[C@@H](c2ccc3ccccc3c2)[C@H](O)C1 | 2.781%
O=C1N(c2cccc(Cl)c2)Cc2nc(=O)n(Cc3cccc(F)c3)n21 | -1.382%
Cn1cc(-c2csc(N3CCN(c4nccs4)CC3)n2)cn1 | -4.686%
c1ccc2c(c1)CC(CNCc1ccncc1)(N1CCCCC1)C2 | -2.88%
Cc1ccc(C(=O)N2CCN(C)C3(CCC(=O)N(C)CC3)C2)c(F)c1 (stereo not given) | 104.4%
CCC1=NN2C(=N)/C(=C\c3cccn3-c3ccc(Cl)cc3)C(=O)N=C2S1 | 96.44%
Cc1ccccc1NC(=O)Nc1cc(N2CCCC2)ncn1 | -4.653%
Cc1ccc(OC2(C(=O)O)CCN(C/C=C/c3ccco3)CC2)cc1 | -1.713%
Cc1ccc(C(=O)N2CCCC(N(C)C(=O)OC(C)(C)C)C2)o1 (stereo not given) | 9.731%
O=C1CN(c2ccc(CNC(=O)NCC3CCOC3)cc2)CCN1 (stereo not given) | 100.4%
Cc1ncc(CC(=O)N2CCC3(CCC(=O)N(C4CC4)C3)CC2)c(=O)[nH]1 | 3.916%
O=C(c1ccc2cc[nH]c2c1)N1CCCN(Cc2cscn2)CC1 | 102.9%
CCOCC1CN(S(C)(=O)=O)Cc2nn(C)cc21 (stereo not given) | -37.27%
COc1ccc(CNC(=O)NCCc2csc(C)n2)cn1 | 78.6%
Cc1ccccc1C(=O)NC[C@@H]1CCN(C(=O)CN2CCCC2)C[C@H]1O | 2.188%
CCOC(C)c1nc(CN2CCN(CC(F)F)CC2)cs1 (stereo not given) | -28.37%
COCCN(CCOC)C(=O)c1cc(F)cc2[nH]cnc12 | 18.56%
Cc1[nH]ccc1C(=O)N1CCC2(CC1)c1nc[nH]c1CCN2CC(C)C | 14.8%
CSCCC1c2nc[nH]c2CCN1Cc1[nH]c2ccc(F)cc2c1C (stereo not given) | 8.699%
Cc1ccc(O)c(CN2CCCCC2CCN2CCOCC2)c1 (stereo not given) | 102.9%

Structure (SMILES) | Percent Effect
Cc1cccc(CN2CCC3(CCCN(C(=O)N4CCCC4)C3)C2=O)n1.O=C(O)C(F)(F)F (stereo not given) | -13.65%
Cn1cc(C[C@H]2[C@H](O)CCN2C(=O)C2CCCC2)cn1 | -2.611%
Cc1csc(CN(C)C(C)C(=O)N2CCc3ccccc3C2)n1 (stereo not given) | 7.72%
Cc1nnc(N2C[C@H](Oc3ccccn3)[C@H]3OCCC[C@H]32)s1.O=C(O)C(F)(F)F.O=C(O)C(F)(F)F | -4.759%
CN(C)C(=O)[C@H]1C[C@@H]2CN(CCc3ccccc3)C[C@H]1O2.O=C(O)C(F)(F)F | 12.58%
Cn1nc(CN2CCCC2)c2c1CN(c1cnccn1)CC2.O=C(O)C(F)(F)F.O=C(O)C(F)(F)F | 110%
Cc1noc(C)c1C(=O)N1CCC2(CC(N(C)c3ccncn3)C2)C1 (stereo not given) | 121.5%
CCc1ccc(CN2CCc3[nH]nc(C(=O)N4CCNC(=O)C4)c3C2)o1 | -23.7%
OC(CN(Cc1ccccc1)Cc1cccnc1)c1ccco1 (stereo not given) | -6.799%
CC(=O)N(C)CC(=O)NC1(c2ccc(Cl)c(Cl)c2)CC1 | -1.911%
CC(NC(=O)c1ccoc1)C(=O)N(C)Cc1cccc(C(F)(F)F)c1 (stereo not given) | 12.38%
NS(=O)(=O)CCN1CCN(c2cc(F)ccc2F)CC1 | -4.797%
Cc1ccc2c(c1)C(NC(=O)C1CCN(S(C)(=O)=O)CC1)CC(C)(C)O2 (stereo not given) | 2.376%
O=C(CCN1CCCN(c2nccs2)CC1)Nc1ccccc1 | 4.493%
CSCC(C)(O)CNC(=O)c1cc(Br)ccc1Cl (stereo not given) | 7.074%
CCN(Cc1cnc(-c2ccccn2)nc1)C1CCS(=O)(=O)C1 (stereo not given) | -5.567%
Cc1ccc(Cl)cc1N1CCC(CNC(=O)CC(F)(F)F)C1 (stereo not given) | -9.569%
COc1cc(F)cc(CNC(=O)Nc2ccn(CC(F)F)n2)c1 | -8.907%
CS(=O)(=O)NC1CCN(C(=O)c2ccc(Br)cc2)C1 (stereo not given) | 2.662%
CC(C(=O)Nc1ccnn1C(C)C)N1CCN(Cc2ccccc2)CC1 (stereo not given) | -23.16%

Structure (SMILES) | Percent Effect
O=C(C1CCOCC1)N1CCc2ncnc(-c3ccc(F)cc3)c2CC1 | -7.65%
COc1ncccc1NC(=O)N(CC(C)C)C1CC1 | 114.6%
Cc1cc(C)nc(N2CCN(Cc3cc4n(n3)CCNC4)CC2)n1 | 3.043%
O=C(CS(=O)(=O)Cc1ccccc1)NC1CCCCNC1=O (stereo not given) | 109%
CC(C)(C)NC(=O)C1CCCCN1Cc1nccn1CC(F)(F)F (stereo not given) | -2.197%
Cc1nn(C)c(N(C)C)c1CNCC(O)COc1ccccc1.Cl (stereo not given) | -3.331%
CCC(C)N1CCc2nc(N3CCCC3)nc(NC(C)C)c2C1 (stereo not given) | 120.2%
CC(C(=O)NCc1ccc(N2CCNC(=O)C2)cc1)n1cncn1 (stereo not given) | -3.383%
O=C(COCC1CCCO1)N1CCCN(Cc2ccccc2F)CC1 (stereo not given) | -31.39%
CC(C)NC(=O)[C@H]1CCS(=O)(=O)[C@@H]2CN(c3ncc(F)cn3)C[C@H]12 | -13.53%
CN(CCC(O)c1ccccc1)Cc1nc(-c2ccccc2)no1 (stereo not given) | 118.9%
CC(C)N1CCC(Cc2cc(-c3ccccc3C(=O)O)ncn2)CC1 | -18.63%
CC(C)c1ccc(C(C)NC(=O)N2CCC(n3cncn3)CC2)cc1 (stereo not given) | -4.399%
CN(C)Cc1cc(C2CCCCN2S(=O)(=O)Cc2ccccc2)nn1C.Cl (stereo not given) | 133.2%
Cn1nc(CNc2ncccn2)c2c1CN(c1cnccn1)CC2 | 89.69%
NC(=O)[C@H]1CCCN(c2nccc(-c3c[nH]nc3-c3cccnc3)n2)C1 | 113.5%
Cc1cc(C(=O)N2CCCC(C)C2)ccc1NCc1nc(C2CC2)no1 (stereo not given) | 111.9%
CCN(CC)C(CNC(=O)CCc1nc(C(C)C)no1)c1ccco1 (stereo not given) | -1.128%
Cn1nnn(-c2ccc(NS(=O)(=O)c3ccc(Br)cc3)cc2)c1=O | -3.296%
O=C(C1CC1)N1CCc2c(ncnc2NCCc2nc3c(s2)CCC3)C1 | 7.369%
